# From PubChem
# Shown are actives, neighbours in structure and some others; about 7.8% of the full set was active somewhere.
# Vaccinia mCherry: inhibitors of vaccinia virus infection (mCherry reporter signal); Vaccinia virus mCherry reporter infection, fluorescence; Potency, µM (titrated, usually from 36.5 µM), inactives show at the top dose activity change, negative = inhibition, hits mostly inhibitors; 310,000 tested, 0.63% active; calls by dose curve; tested in A549 cells; further: potency means the concentration at half of the fitted maximal effect; nearly all actives have a fitted effect of over 35% in size
# HCMV inh: blocks human cytomegalovirus replication. activity change, negative = inhibition, % at 57.5 µM. 410,000 tested, 4.5% active. HFF cells, HCMV-luciferase reporter, 72 h; hits give low values; in the data active means activity change below about -60%; inconclusive means no clear call, values can overlap the other calls; inactive means above about -39%
#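 Steps: HFFs plated, 16 h 37C; compounds added; HCMV-luciferase added to MOI 1 PFU/cell; 72 h 37C; OneGlo reagent, 5 min room temperature; luminescence read, normalized to controls.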
# Marburg entry inh: inhibitors of Marburg virus binding or cell entry; Marburg virus pseudotyped entry inhibition, cell reporter; Potency, µM (series often up to 37.8 µM), for inactives: at the highest dose activity change, negative = inhibition, usual class: inhibitors; 300,000 tested, 1.8% active; calls by dose curve; tested in HEK293 cells; further: potency means the concentration at half of the fitted maximal effect
# VACV Venus inh: inhibitors of vaccinia virus (Venus reporter); Vaccinia virus Venus reporter expression, fluorescence; Potency, µM (series often up to 36.5 µM), for the others: at the highest dose activity change, negative = inhibition, hits mostly inhibitors; 330,000 tested, 0.46% active; AID 720580; calls by dose curve; tested in A549 cells; further: potency means the concentration at half of the fitted maximal effect; nearly all actives have a fitted effect of over 30% in size
# Lassa entry inh: inhibitors of Lassa virus binding or cell entry; 300,000 tested, 1.2% active; Lassa virus pseudotype entry inhibition, cell reporter; AID 540256; Potency, µM (doses to about 37.9 µM), inactives show at the top dose activity change, negative = inhibition, hits mostly inhibitors; calls by dose curve; tested in HEK293 cells; further: potency means the concentration at half of the fitted maximal effect; nearly all actives have a fitted effect of over 50% in size
# HCV inh: inhibitors of hepatitis C virus infection; Potency, µM (titrated, usually from 41.8 µM), for inactives: top-dose activity change, negative = inhibition, hits mostly inhibitors; Huh7.5.1 HCVcc-Cre infection, luciferase reporter, 44 h; 340,000 tested, 3.4% active; active means well fitted inhibition curve with a large enough effect; inconclusive means small, poorly fitted or top-dose-only effect, or another doubt; inactive means no such curve, though single readings can be large or run the other way; further: potency means the concentration at half of the fitted maximal effect
#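 Seed cells (1,000/well) for 4 h; treat with compound and infect with HCVcc-Cre, moi about 0.5. Incubate 44 h, then detect luciferase activity.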
# Active calls of the source: *; i = inactive; ? = inconclusive; · = no result given; ! = repeats disagree; [ ] = dose if it differs, or a comment. On the % scale 0 is the no-effect control and ±100 the full control effect.
SMILES,Vaccinia mCherry,HCMV inh,Marburg entry inh,VACV Venus inh,Lassa entry inh,HCV inh
Cc1sc2ncnc(N3CCC(C(=O)N(C)CC(=O)Nc4cccc(F)c4)CC3)c2c1C,?,-88*,·,?,·,·
COC(=O)c1c(NC(=O)/C=C/C(=O)O)sc(C)c1-c1ccc(C(C)C)cc1,-14%,?,-16%[46.1 µM],-26%,5.6µM*,4%
CC(=O)Nc1cccc(NC(=O)c2ccco2)c1,·,-19,-1%,·,7%,-2%
CCC1Nc2ncnc(N3CCN(c4ccccc4)CC3)c2N(Cc2ccc(OC)cc2)C1=O (centres undefined),-16%,3,·,-19%,·,2.8µM*
CCCCOC(=O)c1ccc(Nc2ncnc3[nH]ncc23)cc1,-8%,-11,·,-7%,-13%[46.1 µM],·
Cc1cc(O)cc(C)c1NS(=O)(=O)c1ccc2ccccc2c1,·,-83*,·,·,·,-28%
Cc1cc(C)n(-c2nc(C)c(C)c(=O)n2CC(=O)Nc2ccc([N+](=O)[O-])cc2)n1,-9%[7.34 µM],65,·,-6%[7.34 µM],-23%[46.1 µM],·
Nc1nc(N)nc(-c2cc(F)ccc2O)n1,?,-37,·,10µM*,·,-19%
CC(C)CC(=O)Nc1nc(-c2ccc(S(=O)(=O)N3CCOCC3)cc2)cs1,-2%,-39,-10%,-8%,?,?
COc1cccc(CNc2ncnc3sc(C(=O)N4CC5CCC4C5)c(C)c23)c1OC (centres undefined),-22%,·,·,-15%,·,·
Cc1cc(Nc2cccc([N+](=O)[O-])c2)n2c(nc3ccccc32)c1C#N,?,-100*,3.2µM*,?,6.3µM*,6.3µM*
Cc1ccc2ncnc(Nc3ccccc3)c2c1,-14%,-18,-5%[46.1 µM],-16%,-1%,-4%
COc1cccc(CNC(=O)CCn2cnc3ccccc3c2=O)c1,-11%,-3,·,2%,5%[46.1 µM],·
COc1ccc(CC2S/C(=N/N=C/c3ccc(O)cc3)NC2=O)cc1 (centres undefined),?,-11,8%,-4%,1.5µM*,?
Cc1cccc(NC(=O)CSc2nnc(CNC(=O)c3ccc(S(=O)(=O)N(C)C)cc3)n2-c2ccccc2)c1,-25%,2,?,-10%,?,?
O=C(CSc1n[nH]c(-c2ccccn2)n1)Nc1cccc(Cl)c1,?,-98*,?,-23%,?,10µM*
CCn1c(C)[n+](Cc2ccccc2)c2ccc(Cl)cc21,-12%,-67*,-21%[46.1 µM],-4%,·,7%
CCc1ccc(C(=O)OCC(=O)c2c(N)n(CC(C)C)c(=O)n(C)c2=O)cc1,-22%,-65*,?,-15%,?,?
CCOC(=O)c1cccn1C1C(=O)N(Cc2ccc(OC)cc2)c2ccc(OC)cc21 (centres undefined),·,-6,·,·,·,·
Cc1ccc(NC(=O)CSc2nnc(COc3ccc(C#N)cc3)n2-c2ccccc2)cc1C,-14%,-13,7.3µM*,-12%,?,?
CCOC(=O)Cn1c(COc2ccccc2OC)[n+](C)c2ccccc21,·,22,·,·,·,?
Cc1nn(-c2ccc(N3CCCCC3)nn2)c(C)c1CCC(=O)Nc1ccc(F)cc1F,3%,-27,·,-3%,?,·
NC1=NN=C(c2ccc3c(c2)OCCO3)CS1,-15%,47,11µM*,-18%,7.1µM*,6%
CC(C)(C)C1CCc2c(sc3nc(-c4cc5cc(Br)ccc5oc4=O)[nH]c(=O)c23)C1 (centres undefined),-13%,39,·,0%,25%[46.1 µM],·
c1ccc2sc(NN=C3CCCCCC3)nc2c1,-16%,4,?,-10%,?,?
SMILES,Vaccinia mCherry,HCMV inh,Marburg entry inh,VACV Venus inh,Lassa entry inh,HCV inh
O=C(CCS(=O)(=O)c1ccccc1)Nc1ccc(-c2nc3ccccc3s2)cc1,-17%,-21,14µM*,-5%,?,?
Cc1noc(C)c1COc1ccc(C(=O)Nc2ccccc2)cc1,-15%,?,?,-9%,2%[46.1 µM],-6%
Cc1cc(N/N=C/c2ccccc2)nc(N2CCOCC2)n1,-17%,19,1.6µM*,-6%,6%,?
CCCSc1ncc(Cl)c(C(=O)Nc2scc(-c3ccc(C)cc3)c2C(=O)OCC)n1,-9%,-22,0%[46.1 µM],-1%,-15%[46.1 µM],·
COc1cc(N/N=C/c2ccccc2O)ncn1,14µM*,-103*,?,?,?,?
COc1ccccc1N1CCN(C(=O)CSc2ncnc3scc(-c4ccccc4)c23)CC1,-14%,-33,?,-10%,6.3µM*,?
Cc1ccc(S(=O)(=O)Nc2cccc3c2O[C@H](CN(C)Cc2ccc(-c4ccccc4)cc2)[C@@H](C)CN([C@H](C)CO)C3=O)cc1,?,-39,·,?,·,?
COc1ccc2[nH]c3c(=O)n(/N=C/[C@H]4C(C)C=C(C)CC4C)c(=O)[nH]c3c2c1 (some centres undefined),·,-80*,-31%,·,-4%,?
C=CC[C@@H](CC(=O)N(CCO)Cc1ccccc1)C(=O)NC[C@@H](OC(=O)[C@@H](CC=C)Cc1ccc(F)cc1)c1ccccc1,11%,3,·,-7%,·,?
Cn1cnc(S(=O)(=O)N2CCCC(c3cc(C(=O)Nc4ccc(F)c(Cl)c4)no3)C2)c1 (centres undefined),i,-28,·,-11%,·,·
COc1ccccc1NC(=O)Nc1nc(CC(=O)N2CCN(c3ccccc3)CC2)cs1,1µM*,-6,7%[46.1 µM],-28%,?,13µM*
COc1cccc(NS(=O)(=O)c2ccc3c(c2)CCN3C(C)=O)c1,?,-64*,?,-25%,-23%,1.6µM*
O=C(O)c1ccccc1Nc1ccc([N+](=O)[O-])cc1,?,?,0.5µM*,23%,1.1µM*,-8%
CCCC(=O)N(C)c1ccc(/C=C2\C=Cc3ccccc32)cc1,?,·,·,-23%,·,·
COc1ccc2nc(NC(=O)c3cccc(OCc4c(C)noc4C)c3)sc2c1,?,8,?,?,?,0.35µM*
COCC(=O)Nc1nc(-c2ccc([N+](=O)[O-])cc2)cs1,·,-89*,·,·,·,-4%
O=C(Nc1ccccc1)N(C1=NCCCCS1)c1ccccc1,·,-104*,-7%,1%,14%,-16%
Cc1ccc(-c2noc(CCC(=O)Nc3ccccc3C)n2)cc1,·,-6,-8%,·,9%,?
COc1ccc(C(C)=O)cc1CSc1nnc(Nc2ccccc2C)s1,·,-62*,-8%,·,-18%,?
CN(C)c1ccc(C(CNS(=O)(=O)c2ccc(F)cc2)N2CCCC2)cc1 (centres undefined),-11%,-7,·,-6%,?,·
CCc1cccc(CC)c1NC(=O)COC(=O)CC1c2ccccc2CCN1S(=O)(=O)c1ccccc1 (centres undefined),-23%,-37,?,?,-3%,7.1µM*
C[n+]1ccccc1/C=C1\Sc2ccccc2N1CCO,-13%,?,-24%,-6%,?,?
